Compound activity: PubChem, National Center for Advancing Translational Sciences (NCATS)
TrxR1 inh – qHTS Assay for Inhibitors of Mammalian Selenoprotein Thioredoxin Reductase 1 (TrxR1): qHTS; Thioredoxin reductase 1, cytoplasmic (Rattus norvegicus), O89049; recombinant rTrxR1, NADPH fluorescence consumption, selenite substrate; Potency, µM (highest dose often 114 µM), most hits filed as inhibitors; hit rate 1% among 390,000; AID 588453, 2011; note: nearly all actives have a fitted effect of over 65% in size
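Rat TrxR1 (90 nM in the dispensed reagent) was pre-reduced with 400 uM NADPH for 5 min at room temperature, then incubated with compound for 15 min. After 400 uM selenite was added, NADPH fluorescence (Ex 340/Em 450 nm) was followed for 8 min.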
TrxR1 substrate – qHTS Assay for Substrates of Mammalian Selenoprotein Thioredoxin Reductase 1 (TrxR1): qHTS | Thioredoxin reductase 1, cytoplasmic (Rattus norvegicus), O89049 | purified TrxR1 substrate turnover, NADPH consumption readout | Potency, µM (titrated, usually from 114 µM) | hit rate 0.01% among 390,000 | AID 588456, 2011; note: nearly all actives have a fitted effect of over 50% in size
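Rat TrxR1, dispensed at 90 nM, was prereduced with 400 uM NADPH (final) for 5 min at ~22 deg C, then incubated with compound 15 min before 400 uM selenite. A first-read NADPH fluorescence drop versus no-compound background flagged substrates.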
GALK inh – qHTS Assay for Inhibitors of Human Galactokinase (GALK) | Purified GALK, Kinase-Glo residual ATP luminescence | Potency, µM (doses to about 57.5 µM), hits mostly inhibitors | hit rate 0.007% among 270,000 | AID 1868, 2009
Target sequence (P51570 whole entry, looked up): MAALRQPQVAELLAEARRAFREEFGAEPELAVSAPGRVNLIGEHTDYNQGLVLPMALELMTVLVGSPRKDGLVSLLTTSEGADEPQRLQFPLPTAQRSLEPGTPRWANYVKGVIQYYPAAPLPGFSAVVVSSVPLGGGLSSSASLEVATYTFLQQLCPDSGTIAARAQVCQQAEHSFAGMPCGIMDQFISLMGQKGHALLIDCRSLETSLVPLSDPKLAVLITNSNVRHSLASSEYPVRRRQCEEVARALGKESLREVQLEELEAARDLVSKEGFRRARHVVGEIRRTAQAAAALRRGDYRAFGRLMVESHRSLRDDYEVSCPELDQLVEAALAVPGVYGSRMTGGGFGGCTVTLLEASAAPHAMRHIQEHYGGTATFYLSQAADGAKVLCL
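Quantitative HTS: GALK 5 nM, ATP 35 uM, galactose 100 uM, 1 h room temperature, then luciferase-based ATP detection.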
mIDH1 inhibitor – qHTS for Inhibitors of mutant isocitrate dehydrogenase 1 (IDH1): qHTS; Isocitrate dehydrogenase [NADP] cytoplasmic (Homo sapiens), O75874; IDH1-R132H enzyme, NADPH consumption, diaphorase/resazurin fluorescence; Potency, µM (top dose mostly 76.6 µM), actives largely listed as inhibitors; hit rate 0.093% among 390,000; AID 602179, 2012; note: nearly all actives have a fitted effect of over 65% in size
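IDH1-R132H (0.5 ug/mL dispensed) in pH 7.5 Tris buffer was preincubated 30 min with compound, then given a substrate mix of 0.016 mM NADPH and 2 mM alpha-KG for 80 min at room temperature; remaining NADPH was read by diaphorase/resazurin fluorescence.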
PKM2 act – qHTS Assay for Activators of Human Muscle isoform 2 Pyruvate Kinase; AID 1631, 2009; hit rate 0.34% among 260,000; Potency, µM (series often up to 57.5 µM), most hits filed as activators; Pyruvate kinase PKM (Homo sapiens), P14618; purified PKM2, Kinase-Glo ATP luminescence, activation; response scale: 0% is enzyme alone, no compound; note: nearly all actives have a fitted effect of over 55% in size
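Kinase-Glo luminescence reports ATP generated from ADP (0.1 mM) and PEP (0.5 mM) by purified hPK-M2 after 1 h at room temperature, pH 7.2 imidazole buffer; intermediate enzyme activity allows detecting inhibitors and activators.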
Anesthetic bind – qHTS Assay for Identification of Novel General Anesthetics; AID 485281, 2010; hit rate 0.074% among 350,000; Potency, µM (doses to about 77.5 µM), most hits filed as inhibitors; apoferritin/1-aminoanthracene competitive binding, fluorescence; Ferritin light chain (Equus caballus), P02791; note: nearly all actives have a fitted effect of over 20% in size
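Horse-spleen apoferritin (10 uM) was mixed with 50% saturated 1-aminoanthracene in PBS, exposed to compounds for 10 min at room temperature, and read for fluorescence (ex 380 nm, em 535 nm). Competitive displacement was fitted with a four-parameter Hill equation.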
Numbers stand for hits; [ ] = dose if it differs, or a comment. In the library only some 1.3% were active in any assay of this set; here they are far more common. Calls come from the whole dose curve; as a rule, active = well fitted curve in the direction sought with a large enough effect; inconclusive = small, poorly fitted or top-dose-only effect, or another doubt; inactive = no such curve, though single readings can be large; an effect the other way counts as inactive or inconclusive.

Results for CN1CCN(C(c2cccnc2)c2ccc3cccnc3c2O)CC1 (configuration not stated) ?
TrxR1 inh: 5µM; TrxR1 substrate: inactive; GALK inh: inactive; mIDH1 inhibitor: inactive; PKM2 act: inactive; Anesthetic bind: inconclusive

Results for COC(=O)C1C=CC(OC2OC(COC(C)=O)C(OC(C)=O)C(OC(C)=O)C2OC(C)=O)n2c(=O)n(-c3ccccc3)c(=O)n21 (configuration not stated) ?
TrxR1 inh: 11µM; TrxR1 substrate: inactive; mIDH1 inhibitor: inactive

What do the screens show for `Cc1ccc(S(=O)(=O)c2nc(-c3cccc(C)c3)oc2N2CCCCC2)cc1`?
TrxR1 inh: inconclusive; TrxR1 substrate: inactive; mIDH1 inhibitor: inactive; Anesthetic bind: inactive

Results for COc1cc(/C=N/NC(=O)CNC(=O)/C=C/c2ccco2)cc(OC)c1OC ?
TrxR1 inh: inconclusive; TrxR1 substrate: inactive; GALK inh: inactive; mIDH1 inhibitor: inactive; PKM2 act: inactive; Anesthetic bind: inactive

What do the screens show for `COc1ccc(C(=O)CCS(=O)(=O)c2ccc(C)cc2)cc1`?
TrxR1 inh: 14µM; TrxR1 substrate: inactive; GALK inh: inactive; mIDH1 inhibitor: inactive; PKM2 act: inactive; Anesthetic bind: inactive

Results for C/C=C1\COC(C(=O)NCCN2CCOCC2)(C(F)(F)F)C=C1C=C1CCCCC1 (configuration not stated) ?
TrxR1 inh: inconclusive; TrxR1 substrate: inactive; Anesthetic bind: inactive

What do the screens show for `CC(=O)c1ccc(NC(=O)CSc2nccn2C2CCCC2)cc1`?
TrxR1 inh: inactive; TrxR1 substrate: inactive; mIDH1 inhibitor: inactive; Anesthetic bind: inactive

What do the screens show for `CCc1ccc(CNC(=O)C2CCN(C(=O)N3CC(CC)Oc4ccc(C)cc43)CC2)cc1` (configuration not stated)?
TrxR1 inh: inactive; TrxR1 substrate: inactive; mIDH1 inhibitor: inactive; Anesthetic bind: inactive

Results for Cc1ccc(C)n1-c1sccc1C(=O)O ?
TrxR1 inh: 50µM; TrxR1 substrate: inactive; GALK inh: inactive; mIDH1 inhibitor: inactive; PKM2 act: inactive; Anesthetic bind: inactive

How did CCN(CC)CCN(C(=O)CCS(=O)(=O)c1ccccc1)c1nc2cc(C)cc(C)c2s1 do in these assays?
TrxR1 inh: 14.1µM; TrxR1 substrate: inactive; GALK inh: inactive; mIDH1 inhibitor: inactive; PKM2 act: inactive; Anesthetic bind: inactive

Results for COc1ccc(-n2cc(-c3ccccc3)c3c(Nc4ccc(OC)c(OC)c4)ncnc32)cc1 ?
TrxR1 inh: inactive; TrxR1 substrate: inactive; mIDH1 inhibitor: inactive; Anesthetic bind: inconclusive

How did CC(=O)NS(=O)(=O)c1ccc(NC(=O)/C=C/c2ccc(C)o2)cc1 do in these assays?
TrxR1 inh: 15.8µM; TrxR1 substrate: inactive; GALK inh: inactive; mIDH1 inhibitor: inactive; PKM2 act: inactive; Anesthetic bind: inactive

How did CN(C)c1ccc(/C=C/c2cnnc3ccccc23)cc1 do in these assays?
TrxR1 inh: inactive; TrxR1 substrate: inactive

Results for CCOC(=O)N1CCN(/[N+]([O-])=N/Oc2ccc([N+](=O)[O-])cc2[N+](=O)[O-])CC1 ?
TrxR1 inh: 6.7µM; TrxR1 substrate: inactive; Anesthetic bind: inconclusive

What do the screens show for `COc1ccc(N2C(=O)CC(Sc3n[nH]c(-c4ccccc4)n3)C2=O)cc1` (configuration not stated)?
TrxR1 inh: 2µM; TrxR1 substrate: inactive; GALK inh: inactive; mIDH1 inhibitor: inactive; PKM2 act: inactive; Anesthetic bind: inactive

How did CC(C)c1ccc(NC(=O)CSC2=Nc3ccccc3C3=NC(CCC(=O)NCc4cccs4)C(=O)N23)cc1 (configuration not stated) do in these assays?
TrxR1 inh: inactive; TrxR1 substrate: inactive; mIDH1 inhibitor: inactive; Anesthetic bind: inconclusive
